Screens from PubChem BioAssay.
A selection: hits, their analogues and other compounds. The true share with any hit is near 4.8%.
NALP1 inh = NALP1 inflammasome inhibitors in reconstituted yeast, colorimetric, S. cerevisiae, triplicate retest; AID 2071, 2009; inhibition, % at 10 µM; S. cerevisiae NALP1/ASC/caspase-1 growth, X-gal OD620, 72 h; 280,000 tested, 0.61% active; in the data active = inhibition mostly above about 24%, no sharp cut-off; inactive = mostly below about 32%
PfHsp90 yeast 2 = growth inhibition of PfHsp90-expressing yeast, primary screen, antimalarial PfHsp90 inhibitor project, S. cerevisiae, BacTiter-Glo luminescence, single point, set 2 | 310,000 tested, 0.32% active | BacTiter-Glo ATP, 48 h; yeast lacking PDR1 and PDR3 efflux regulators | inhibition, % at 9.4 µM | AID 504621, 2011;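 active = every replicate shows inhibition above about 80%, whatever the replicate mean, limit read from the data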;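 also: 0% = DMSO neutral controls and 100% = 20 µM radicicol positive controls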
tim10-1 inh = growth inhibitors of tim10-1 mutant yeast, primary screen, luminescence, uHTS | S. cerevisiae tim10-1 ts strain growth, BacTiter-Glo, 24 h | 330,000 tested, 2.2% active | inhibition, % at 20 µM | AID 463190, 2010;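 active = inhibition of at least 40%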;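 also: mutant grown at 25 °C; 0% = DMSO wells with yeast and 100% = wells holding no yeast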
SKKanGAS inh = S. pyogenes SKKanGAS growth inhibitors in kanamycin, primary screen, streptokinase expression inhibitor project, SKKanGAS strain, BacTiter-Glo luminescence; 6 h; inhibition, % at 7.5 µM; 300,000 tested, 1.3% active;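 active = mean replicate score, as percent of positive control median, at least 50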;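 also: strain carries kanamycin resistance gene driven by streptokinase promoter and grows in 40 µg/ml kanamycin; loss of luminescence reflects streptokinase promoter inhibition or plain growth inhibition; 0% = median of DMSO wells and 100% = positive control at its reference dose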
TIM10 inh = growth inhibitors of isogenic TIM10 control yeast, primary screen, counter-screen for tim10-1 yeast inhibitor project, luminescence, uHTS | S. cerevisiae TIM10 strain growth, BacTiter-Glo luminescence, 24 h | inhibition, % at 10 µM | 330,000 tested, 1.4% active | AID 463195, 2010;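 active = inhibition of 40% or more at the single tested concentration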;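 also: wild-type TIM10 isogenic control strain grown at permissive 25 °C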
tim23-1 inh = growth inhibitors of tim23-1 mutant yeast, primary screen, luminescence, uHTS | S. cerevisiae tim23-1 growth, BacTiter-Glo luminescence, 24 h | inhibition, % at 20 µM | 330,000 tested, 1.3% active | AID 463212, 2010;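 active = growth inhibition of the mutant yeast at or above 50%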;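 also: temperature-sensitive mutant grown at 25 °C; plate controls were DMSO-treated mutant yeast for no effect and medium wells lacking yeast for full effect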
tim10-1 confirm = growth inhibitors of tim10-1 mutant yeast, confirmation, single concentration, luminescence, S. cerevisiae | AID 463213, 2010 | 7,400 tested, 56% active | inhibition, % at 20 µM | shares compounds with tim10-1 inh | S. cerevisiae tim10-1 ts strain growth, BacTiter-Glo, 24 h;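 active = inhibition of yeast growth at or above a set limit in either of two repeat tests at 20 µM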;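 also: tim10-1 mutant grown at permissive 25 °C to find synthetic lethal compounds; 0% = DMSO yeast wells and 100% = medium wells without yeast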
tim10 confirm = growth inhibitors of wild-type TIM10 yeast, confirmation, counter-screen for tim10-1 synthetic lethality project, single concentration, luminescence, S. cerevisiae; S. cerevisiae tim10 strain growth, BacTiter-Glo luminescence, 24 h; AID 463215, 2010; inhibition, % at 10 µM; 4,600 tested, 63% active; shares compounds with TIM10 inh;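 active = inhibition of yeast growth at or above a set limit in either of two replicates at 10 µM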;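 also: this counterscreen used the strain with wild-type TIM10; 0% = yeast with DMSO and 100% = medium wells lacking yeast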
tim23-1 conf = tim23-1 mutant yeast growth inhibitors, confirmation, luminescence, single concentration; shares compounds with tim23-1 inh; S. cerevisiae tim23-1 growth, BacTiter-Glo luminescence, 24 h; inhibition, % at 20 µM; 4,400 tested, 83% active;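 active = inhibition above about 39% in either of two replicate wells at 20 µM, limit read from the data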;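 also: temperature-sensitive tim23-1 mutant grown at 25 °C; 0% = DMSO wells with yeast and 100% = medium wells without yeast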
* marks the source's active call; other numbers are inactive results; nt = not tested or not shown.

SMILES	NALP1 inh	PfHsp90 yeast 2	tim10-1 inh	SKKanGAS inh	TIM10 inh	tim23-1 inh	tim10-1 confirm	tim10 confirm	tim23-1 conf
O=Nc1c(O)n(Cc2ccc(Cl)cc2)c2ccccc12	5	-38	35	8	32	14	nt	nt	nt
Cc1cc2c([nH]c3ccccc32)c2c1OC(C)(C)C=C2	2	18	63*	39	23	56*	49*	nt	70*
CCN1C(=O)c2cccc3c(S(=O)(=O)Nc4c(C)n(C)n(-c5ccccc5)c4=O)ccc1c23	4	20	8	4	4	16	nt	nt	nt
COC(CNC(=O)c1ccc2c(c1)ncn2-c1ccc(F)cc1F)OC	28	23	-5	10	-5	3	nt	nt	nt
COc1ccc(/C=C2\N=C(SC)SC2=O)cc1OC	-8	-97	20	1	5	-4	nt	nt	nt
O=C(/C=C\c1ccccc1OC(=O)c1ccccc1F)c1cc2ccccc2o1	28	-26	55*	-6	48*	59*	34*	23	50*
CCOC(=O)N1CCN(c2nnc(-c3ccc(C)cc3)c3ccccc23)CC1	1	8	52*	11	26	61*	34*	nt	48*
O=C(N/N=C/c1cc2c(cc1[N+](=O)[O-])OCO2)c1ccccn1	nt	-12	10	-2	12	17	nt	nt	nt
CC(Oc1ccccc1Br)C(=O)N1CCc2ccccc21 (stereo unspecified)	25	-19	18	8	7	25	nt	nt	nt
CC(C)(C)OC(=O)C[C@@H]1C/C=C\C[C@H](CC(=O)N(CCO)Cc2ccccc2)C(=O)N[C@@H](c2ccccc2)COC1=O	nt	16	7	nt	1	11	nt	nt	nt
CC1CCCC(C)N1C(=O)c1cccc2c1-c1ccccc1/C2=N/O (stereo unspecified)	0	-3	42*	nt	26	50*	39*	nt	44*
CCOc1ccc(-n2c(=O)c3sccc3n(CC(=O)NCc3ccco3)c2=O)cc1	11	-13	5	-6	5	-10	nt	nt	nt
CSC1=NCCN1C(=O)Cc1ccc(-c2ccccc2)cc1	18	-134	61*	2	59*	73*	69*	67*	35
CNC(=O)c1ccsc1NC(=O)c1ccc2c(c1)CCCC2	23	13	49*	0	54*	63*	30*	47*	72*
CCCCOC(=O)Nc1nc2ccccc2s1	-3	0	5	0	11	20	nt	nt	nt
CCOC(=O)c1ccc(N2C(=O)CC(N3CCN(Cc4ccccc4)CC3)C2=O)cc1 (stereo unspecified)	2	5	28	-6	8	26	nt	nt	nt
O=C(/C=C/c1ccnc2ccccc12)c1cccs1	3	85*	71*	-10	79*	67*	72*	83*	-29
C=CCn1c(O)c(/C=C2\C=NN=C2c2ccccc2)sc1=S	1	-19	43*	11	25	51*	35*	nt	51*
Cc1c(Cl)cccc1NC(=O)Nc1cc(C(C)(C)C)on1	10	-14	59*	14	29	59*	26*	nt	45*
CCOC(=O)[C@@H]1[C@H]2COc3ccccc3[C@@H]2N2C(=O)N(c3ccc(OC)cc3)C(=O)[C@]12C	nt	7	14	3	8	23	nt	nt	nt
CC(C)COC(=O)C(C#N)c1nc2ccccc2nc1N1CCN(Cc2ccccc2)CC1 (stereo unspecified)	-16	-10	42*	20	39	51*	12	nt	21
CCN(Cc1ccccc1)C(c1ccccn1)c1nnnn1C(C)(C)CC (stereo unspecified)	27	-1	42*	-3	52*	66*	47*	51*	55*
Cc1ccc(NC(=O)COc2ccccc2C=O)cc1Cl	-2	18	43*	-1	51*	69*	26	51*	69*
CCN/N=C(\Cc1nc2ccccc2[nH]1)c1ccccc1	0	-41	7	32	16	23	nt	nt	nt
O=C(Nc1nc(-c2cccs2)c(C(=O)C(F)(F)F)s1)c1ccccc1	32	-11	61*	7	33	69*	50*	nt	70*
SMILES	NALP1 inh	PfHsp90 yeast 2	tim10-1 inh	SKKanGAS inh	TIM10 inh	tim23-1 inh	tim10-1 confirm	tim10 confirm	tim23-1 conf
CCOc1ccccc1C(=O)Nc1cc2c(cc1N1CCCC1)n(CC)c(=O)n2CC	9	-77	48*	-7	10	57*	5	nt	51*
Nc1nn2cc(-c3ccc(Br)cc3)nc2c2ccccc12	nt	-3	41*	25	59*	77*	65*	65*	82*
O=C(CSc1nc(=O)n2cc(Cl)ccc2n1)Nc1ccc2c(c1)OCO2	nt	nt	-7	2	-2	11	nt	nt	nt
C=CCN(C(=O)c1cccc(C(F)(F)F)c1)C1(C(=O)Nc2ccccc2)CCN(C(C)C)CC1	8	25	14	3	-6	8	nt	nt	nt
O=c1[nH]cnc2c1c(-c1ccccc1)cn2-c1cccc(Cl)c1	20	-10	46*	8	25	60*	36*	nt	38*
CCOc1cc(-c2cc(-c3ccc(N)cc3)nc(N)c2C#N)ccc1O	-40	-8	41*	38	18	50*	15	nt	53*
Oc1ccc2ccccc2c1/C=N/Nc1ccccc1	36	0	13	1	19	35	nt	nt	nt
COc1ccc2cc3cc(C(=O)NCCN4CCc5ccccc5C4)oc3nc2c1	3	-31	75*	5	86*	63*	68*	-2	36
COC(=O)Cc1c(C)[nH]n(-c2cc(Cl)cc(Cl)c2)c1=O	18	-2	45*	22	30	70*	37*	nt	63*
O=C(c1ccc(-c2ccccc2)cc1)C1CCCN(Cc2ccncc2)C1 (stereo unspecified)	21	-12	21	22	35	-4	nt	nt	nt
CC1(C)CC(=O)C2=C(C1)N(CC1CCCO1)C(=O)NC2(C(F)(F)F)C(F)(F)F (stereo unspecified)	5	24	14	-1	15	25	nt	nt	nt
Cc1ccc(S(=O)(=O)N2[C@@H](c3ccc(Br)cc3)C(C(=O)O)=CC[C@H]2c2ccc(Cl)c(Cl)c2)cc1	nt	-65	12	nt	13	41	nt	nt	nt
COc1ccc(Cn2nc(C(=O)O)c3ccccc3c2=O)cc1F	8	-4	6	-1	10	11	nt	nt	nt
CC(C(=O)NC1CCCCCC1)n1cc([N+](=O)[O-])cn1 (stereo unspecified)	-9	-6	-5	2	8	2	nt	nt	nt
